Data reported in PubChem BioAssay (NCI).
The panel holds about 83,000 compounds, 20% with a hit somewhere; the sample as a whole holds those more often.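 Cell lines were cultured in 96-well plates, exposed to a single compound concentration, and assessed for percent growth 48 hours later.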 Values without a mark were called inactive. Calls of active or inactive are those of the source. Rule for the calls: active = growth percent below 10; inactive = the rest.

tested on: MDA-MB-468 breast; experiment: NCI-60 one-dose screen, 48 h (100 = growth as untreated, 0 = no growth, -100 = all killed); settings: 10 µM unless noted

With `Brc1ccc2[nH]cc(-c3nc(-c4c[nH]c5ccncc45)cs3)c2c1` the growth was -71.4% (active).
`COCCNCC(O)Cn1c2ccc(Cl)cc2c2cc(Cl)ccc21` (stereo not given) was tested, and the growth was -43.9% (active).

In order of rising growth:
1. COc1ccc(CN2c3ccccc3Sc3ccccc32)c(C(F)(F)F)c1  18.8%
2. Nc1c(C(=O)Nc2ccccc2)sc2nc3c(cc12)C(O)CCC3 (stereo not given)  51.6%
3. O=S(=O)(NCCNc1nccc(-c2c(-c3ccc(F)cc3)nc3sccn23)n1)c1ccc(F)cc1  52.1%
4. COc1ccncc1C#Cc1cncc(C(=O)Nc2ccc(CN3CCN(C)CC3)c(C(F)(F)F)c2)c1  73.1%
5. Cc1ccc(-c2nc(C#N)c(S(=O)(=O)N(C)C)o2)cc1  81.6%
6. O=C(Nc1ccccc1C(F)(F)F)C1=NCCCCN1  94.8%
7. Cc1ccc(-c2[nH][nH]c(=O)c2-c2nc3ccccc3s2)cc1  98.1%
8. Cc1ccc(C2=NN(C)C(=O)C3(CCCC3)C2)cc1  98.7%
9. COC(=O)/C=C1\S/C(=N\NS(=O)(=O)c2ccc(C)cc2)N(c2ccccc2)C1=O  102%
10. COC(=O)[C@@]12CC[C@@H](C)[C@]3(C[C@@H](c4ccoc4)OC3=O)[C@H]1CC[C@@H]1O[C@@]12C  106%
11. S=c1[nH]nc(-c2cc3ccc2CCc2ccc(cc2)CC3)n1-c1ccccc1  109%
12. Nc1c(Cl)cccc1[N+](=O)[O-]  115%
13. COc1ccc(CCN=Cc2ccc(Cl)cc2)cc1OC  117%
